# Experimental data taken from PubChem BioAssay (NCI).
# Compounds without any hit were thinned out: in the full panel of roughly 79,000, 15% have a hit. Unmarked numbers belong to inactive results. The source made the active and inactive calls. Cut-off read from the data, not from the text of the source: active = growth inhibition above about 70%; inactive = the rest.
# Columns and labels:
# [1] = NCI Yeast Anticancer Drug Screen. Data for the rad52 strain (AID 147);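 note: 0% = growth of vehicle-treated control cultures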; conditions: S. cerevisiae rad52 mutant growth inhibition, stronger effect = higher value
# Method in brief: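 Vehicle-treated cultures served as the reference for growth inhibition of compound-exposed yeast bearing a DNA repair mutation.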
# [2] = NCI Yeast Anticancer Drug Screen. Data for the wt1 strain (AID 149);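 note: 0% = growth of vehicle-treated wt1 cultures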; conditions: S. cerevisiae wt1 strain (SPY 50644) growth inhibition, stronger effect = higher value
# Method in brief: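 Each compound is tested on wt1 yeast and the loss of growth versus vehicle gives the inhibition value.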
# [3] = NCI Yeast Anticancer Drug Screen. Data for the rad50EPP+ strain (AID 151);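 note: 0% = growth of vehicle-treated control cultures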; conditions: S. cerevisiae rad50 mutant strain, stronger effect = higher value
# Method in brief: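 In this screen, rad50EPP+ yeast were exposed to compounds. Growth inhibition was scored against vehicle-treated controls.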
# [4] = NCI Yeast Anticancer Drug Screen. Data for the mgt1 strain (AID 153); conditions: S. cerevisiae mgt1 mutant growth inhibition, stronger effect = higher value
# Method in brief: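 mgt1 strain exposed; growth vs vehicle control recorded as inhibition.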
# [5] = NCI Yeast Anticancer Drug Screen. Data for the rad50 strain (AID 155);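 note: 0% = growth of vehicle-only cultures of the same strain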; conditions: S. cerevisiae rad50 strain growth inhibition, stronger effect = higher value
# Method in brief: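 Vehicle-treated cultures provide the reference for the growth inhibition reported for compound-exposed, repair-deficient yeast.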
# [6] = NCI Yeast Anticancer Drug Screen. Data for the mec2-1 strain (AID 157); conditions: S. cerevisiae mec2-1 strain, stronger effect = higher value
# Method in brief: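 Vehicle-treated cultures served as reference for growth inhibition of compound-exposed mec2-1 yeast.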
# [7] = NCI Yeast Anticancer Drug Screen. Data for the rad14 strain (AID 159);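 note: 0% = growth of vehicle-treated control cultures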; conditions: S. cerevisiae rad14 strain growth inhibition, stronger effect = higher value
# Method in brief: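 Inhibition of growth is reported for a repair-deficient yeast mutant following compound treatment, calculated relative to cultures that received vehicle.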
# [8] = NCI Yeast Anticancer Drug Screen. Data for the sgs1 mgt1 strain (AID 161);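 note: 0% = growth of cultures given vehicle only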; conditions: S. cerevisiae sgs1 mgt1 strain, stronger effect = higher value
# Method in brief: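 Test agents were incubated with a DNA-repair-mutant yeast strain. Growth was then read and compared against vehicle-treated controls.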
# [9] = NCI Yeast Anticancer Drug Screen. Data for the CLN2oe strain (AID 163);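 note: 0% = growth of vehicle-only control cultures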; conditions: S. cerevisiae CLN2oe strain, stronger effect = higher value
# Method in brief: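 Inhibition relative to vehicle-treated yeast is reported. Cells: strain with genetic alteration in cell-cycle control, grown with compound.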
# [10] = NCI Yeast Anticancer Drug Screen. Data for the cln2 rad14 strain (AID 165);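 note: 0% = growth equal to vehicle treated cultures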; conditions: S. cerevisiae cln2 rad14 strain, stronger effect = higher value
# Method in brief: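 Each compound was tested on cln2 rad14 yeast. Inhibition of growth was calculated against vehicle-exposed controls.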
# [11] = NCI Yeast Anticancer Drug Screen. Data for the bub3 strain (AID 167); conditions: S. cerevisiae bub3 mutant strain, stronger effect = higher value
# Method in brief: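 Mutant yeast screening strain plus compound; vehicle-treated cultures serve as the 0% inhibition reference.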
# [12] = NCI Yeast Anticancer Drug Screen. Data for the wt2 strain (AID 169); conditions: S. cerevisiae wt2 strain growth inhibition, stronger effect = higher value
# Method in brief: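 Inhibition of yeast growth was determined after compound treatment, normalised to controls receiving only vehicle.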
# [13] = NCI Yeast Anticancer Drug Screen. Data for the mlh1 strain (AID 171);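 note: 0% = growth of vehicle-treated control cultures of the same strain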; conditions: S. cerevisiae mlh1 strain growth inhibition, stronger effect = higher value
# Method in brief: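 Vehicle-normalised growth inhibition of a repair- or checkpoint-altered yeast strain following compound treatment.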
# [14] = NCI Yeast Anticancer Drug Screen. Data for the sgs1 strain (AID 173);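 note: 0% = growth of vehicle-only control cultures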; conditions: S. cerevisiae sgs1 mutant, stronger effect = higher value
# Method in brief: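 Screen format: yeast with repair or checkpoint alterations, compound exposure, growth read relative to vehicle.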
# [15] = NCI Yeast Anticancer Drug Screen. Data for the mlh1 rad18 strain (AID 175); conditions: S. cerevisiae mlh1 rad18 strain growth inhibition, stronger effect = higher value
# Method in brief: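 Vehicle-treated cultures served as the reference for growth inhibition in a yeast strain carrying DNA damage repair alterations exposed to each compound.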
# [16] = NCI Yeast Anticancer Drug Screen. Data for the rad18 strain (AID 177); conditions: S. cerevisiae rad18 mutant growth inhibition, stronger effect = higher value
# Method in brief: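 Test articles were incubated with altered yeast defective in DNA damage repair. Results are given as inhibition of growth versus vehicle.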
# [17] = at 5.0 µM (retest, dose inferred, filed as 0.5)
# [18] = at 50.0 µM (retest, dose inferred, filed as 5.0)
smiles,measurement,setting,value
Nc1cc(N)c(N=Nc2cccc3c(S(=O)(=O)O)cccc23)cc1N=Nc1cc([N+](=O)[O-])ccc1O,growth inhibition,[1]; at 1.2 µM,32%
same,growth inhibition,[1]; at 3.7 µM,26%
same,growth inhibition,[1]; at 11.0 µM,17%
same,growth inhibition,[1]; at 33.0 µM,-23%
same,growth inhibition,[1]; at 100.0 µM,56%
same,growth inhibition,[2]; at 1.2 µM,7%
same,growth inhibition,[2]; at 3.7 µM,13%
same,growth inhibition,[2]; at 11.0 µM,7%
same,growth inhibition,[2]; at 33.0 µM,8%
same,growth inhibition,[2]; at 100.0 µM,19%
same,growth inhibition,[3]; at 1.2 µM,-11%
same,growth inhibition,[3]; at 3.7 µM,3%
same,growth inhibition,[3]; at 11.0 µM,-4%
same,growth inhibition,[3]; at 33.0 µM,-4%
same,growth inhibition,[3]; at 100.0 µM,38%
same,growth inhibition,[4]; at 1.2 µM,-19%
same,growth inhibition,[4]; at 3.7 µM,8%
same,growth inhibition,[4]; at 11.0 µM,9%
same,growth inhibition,[4]; at 33.0 µM,12%
same,growth inhibition,[4]; at 100.0 µM,65%
same,growth inhibition,[5]; at 1.2 µM,15%
same,growth inhibition,[5]; at 3.7 µM,10%
same,growth inhibition,[5]; [17],46%
same,growth inhibition,[5]; at 11.0 µM,8%
same,growth inhibition,[5]; at 33.0 µM,6%
same,growth inhibition,[5]; [18],61%
same,growth inhibition,[5]; at 50.0 µM,38.5%
same,growth inhibition,[5]; at 100.0 µM,54%
same,growth inhibition,[6]; at 1.2 µM,1%
same,growth inhibition,[6]; at 3.7 µM,-11%
same,growth inhibition,[6]; [17],64%
same,growth inhibition,[6]; at 11.0 µM,-11%
same,growth inhibition,[6]; at 33.0 µM,-17%
same,growth inhibition,[6]; [18],69%
same,growth inhibition,[6]; at 50.0 µM,4.9%
same,growth inhibition,[6]; at 100.0 µM,17%
same,growth inhibition,[7]; at 1.2 µM,-17%
same,growth inhibition,[7]; at 3.7 µM,-22%
same,growth inhibition,[7]; at 11.0 µM,-19%
same,growth inhibition,[7]; at 33.0 µM,-18%
same,growth inhibition,[7]; at 100.0 µM,47%
same,growth inhibition,[8]; [17],-10%
same,growth inhibition,[8]; [18],84% (active)
same,growth inhibition,[8]; at 50.0 µM,26.4%
same,growth inhibition,[9]; at 1.2 µM,4%
same,growth inhibition,[9]; at 3.7 µM,16%
same,growth inhibition,[9]; at 11.0 µM,-4%
same,growth inhibition,[9]; at 33.0 µM,-7%
same,growth inhibition,[9]; at 100.0 µM,-3%
same,growth inhibition,[10]; [17],33%
same,growth inhibition,[10]; [18],92% (active)
same,growth inhibition,[10]; at 50.0 µM,42.5%
same,growth inhibition,[11]; at 1.2 µM,-6%
same,growth inhibition,[11]; at 3.7 µM,6%
same,growth inhibition,[11]; [17],19%
same,growth inhibition,[11]; at 11.0 µM,10%
same,growth inhibition,[11]; at 33.0 µM,0%
same,growth inhibition,[11]; [18],79% (active)
same,growth inhibition,[11]; at 50.0 µM,70.8% (active)
same,growth inhibition,[11]; at 100.0 µM,53%
same,growth inhibition,[12]; at 1.2 µM,-14%
same,growth inhibition,[12]; at 3.7 µM,-11%
same,growth inhibition,[12]; at 11.0 µM,-26%
same,growth inhibition,[12]; at 33.0 µM,6%
same,growth inhibition,[12]; at 100.0 µM,47%
same,growth inhibition,[13]; at 1.2 µM,-15%
same,growth inhibition,[13]; at 3.7 µM,-21%
same,growth inhibition,[13]; at 11.0 µM,-15%
same,growth inhibition,[13]; at 33.0 µM,-18%
same,growth inhibition,[13]; at 100.0 µM,23%
same,growth inhibition,[14]; at 1.2 µM,-7%
same,growth inhibition,[14]; at 3.7 µM,24%
same,growth inhibition,[14]; at 11.0 µM,19%
same,growth inhibition,[14]; at 33.0 µM,34%
same,growth inhibition,[14]; at 100.0 µM,59%
same,growth inhibition,[15]; [17],52%
same,growth inhibition,[15]; [18],48%
same,growth inhibition,[15]; at 50.0 µM,65.7%
same,growth inhibition,[16]; at 1.2 µM,-13%
same,growth inhibition,[16]; at 3.7 µM,-28%
same,growth inhibition,[16]; at 11.0 µM,-23%
same,growth inhibition,[16]; at 33.0 µM,-16%
same,growth inhibition,[16]; at 100.0 µM,36%
COc1ccc(NC(=O)CC2SC(=Nc3ccccc3C)NC2=O)c([N+](=O)[O-])c1 (stereo not drawn),growth inhibition,[1]; at 1.2 µM,0%
same,growth inhibition,[1]; at 3.7 µM,-2%
same,growth inhibition,[1]; at 11.0 µM,2%
same,growth inhibition,[1]; at 33.0 µM,13%
same,growth inhibition,[1]; at 100.0 µM,75% (active)
same,growth inhibition,[2]; at 1.2 µM,-1%
same,growth inhibition,[2]; at 3.7 µM,-1%
same,growth inhibition,[2]; at 11.0 µM,1%
same,growth inhibition,[2]; at 33.0 µM,10%
same,growth inhibition,[2]; at 100.0 µM,36%
same,growth inhibition,[3]; at 1.2 µM,-2%
same,growth inhibition,[3]; at 3.7 µM,-2%
same,growth inhibition,[3]; at 11.0 µM,1%
same,growth inhibition,[3]; at 33.0 µM,28%
same,growth inhibition,[3]; at 100.0 µM,80% (active)
same,growth inhibition,[4]; at 1.2 µM,-2%
same,growth inhibition,[4]; at 3.7 µM,1%
same,growth inhibition,[4]; at 11.0 µM,1%
same,growth inhibition,[4]; at 33.0 µM,12%
same,growth inhibition,[4]; at 100.0 µM,99% (active)
same,growth inhibition,[5]; at 1.2 µM,1%
same,growth inhibition,[5]; at 3.7 µM,-44%
same,growth inhibition,[5]; [17],0%
same,growth inhibition,[5]; at 11.0 µM,26%
same,growth inhibition,[5]; at 33.0 µM,18%
same,growth inhibition,[5]; [18],69%
same,growth inhibition,[5]; at 50.0 µM,56.7%
same,growth inhibition,[5]; at 100.0 µM,98% (active)
same,growth inhibition,[6]; at 1.2 µM,1%
same,growth inhibition,[6]; at 3.7 µM,1%
same,growth inhibition,[6]; [17],-17%
same,growth inhibition,[6]; at 11.0 µM,4%
same,growth inhibition,[6]; at 33.0 µM,15%
same,growth inhibition,[6]; [18],66%
same,growth inhibition,[6]; at 50.0 µM,72.2% (active)
same,growth inhibition,[6]; at 100.0 µM,97% (active)
same,growth inhibition,[7]; at 1.2 µM,-2%
same,growth inhibition,[7]; at 3.7 µM,-2%
same,growth inhibition,[7]; at 11.0 µM,1%
same,growth inhibition,[7]; at 33.0 µM,10%
same,growth inhibition,[7]; at 100.0 µM,97% (active)
same,growth inhibition,[8]; [17],2%
same,growth inhibition,[8]; [18],74% (active)
same,growth inhibition,[8]; at 50.0 µM,72.9% (active)
same,growth inhibition,[9]; at 1.2 µM,0%
same,growth inhibition,[9]; at 3.7 µM,-4%
same,growth inhibition,[9]; at 11.0 µM,0%
same,growth inhibition,[9]; at 33.0 µM,-6%
same,growth inhibition,[9]; at 100.0 µM,16%
same,growth inhibition,[10]; [17],-2%
same,growth inhibition,[10]; [18],22%
same,growth inhibition,[10]; at 50.0 µM,32.2%
same,growth inhibition,[11]; at 1.2 µM,2%
same,growth inhibition,[11]; at 3.7 µM,-1%
same,growth inhibition,[11]; [17],-8%
same,growth inhibition,[11]; at 11.0 µM,-5%
same,growth inhibition,[11]; at 33.0 µM,6%
same,growth inhibition,[11]; [18],71% (active)
same,growth inhibition,[11]; at 50.0 µM,34.7%
same,growth inhibition,[11]; at 100.0 µM,97% (active)
